Screening data as filed in PubChem.
TDP1 block – qHTS Assay for Inhibitors of Tyrosyl-DNA Phosphodiesterase (TDP1) | Potency, µM (highest dose often 130 µM), inactives show top-dose activity change, negative = inhibition, usual class: inhibitors | recombinant TDP1, AlphaScreen DNA substrate cleavage | Tyrosyl-DNA phosphodiesterase 1 (Homo sapiens), Q9NUW8 | hit rate 0.28% among 350,000; further: potency means the concentration at half of the fitted maximal effect; nearly all actives have a fitted effect of over 40% in size
Target sequence (Q9NUW8 whole entry, looked up): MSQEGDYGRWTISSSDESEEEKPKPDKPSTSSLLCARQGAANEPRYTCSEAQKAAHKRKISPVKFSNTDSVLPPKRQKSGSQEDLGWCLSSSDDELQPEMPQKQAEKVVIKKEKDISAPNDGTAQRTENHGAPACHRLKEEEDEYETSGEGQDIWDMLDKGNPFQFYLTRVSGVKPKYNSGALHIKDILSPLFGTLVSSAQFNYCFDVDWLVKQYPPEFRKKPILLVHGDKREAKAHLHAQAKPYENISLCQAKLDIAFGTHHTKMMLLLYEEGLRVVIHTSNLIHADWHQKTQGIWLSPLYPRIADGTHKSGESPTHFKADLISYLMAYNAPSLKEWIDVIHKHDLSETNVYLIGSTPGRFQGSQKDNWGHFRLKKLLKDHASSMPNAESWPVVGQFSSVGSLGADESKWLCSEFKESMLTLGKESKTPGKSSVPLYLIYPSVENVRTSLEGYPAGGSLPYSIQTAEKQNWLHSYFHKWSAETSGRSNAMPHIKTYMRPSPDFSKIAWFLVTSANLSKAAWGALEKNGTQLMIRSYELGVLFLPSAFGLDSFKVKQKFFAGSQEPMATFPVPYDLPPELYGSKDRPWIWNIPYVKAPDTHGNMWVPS
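AlphaScreen read-out: signal falls as enzyme removes the 3' tyrosine-FITC from a 5'-biotinylated DNA oligo (15 nM, 5 min, RT). Enzyme was E. coli-made recombinant Tdp1 at 1 nM, exposed to compound for 15 min beforehand; beads 10 ug/ml, 10 min.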
Six1-Eya2 blk – qHTS Assay for Inhibitors of the Six1/Eya2 Interaction; AlphaScreen GST-Six1/His-Eya2 binding, biochemical; stronger effect = lower value; activity change, % (no concentration beside the values); hit rate 0.56% among 360,000; Homeobox protein SIX1 (Homo sapiens) + Protein phosphatase EYA2 (Homo sapiens), …; in the data active means activity change below about -65%; inconclusive means mostly about -30% to -63%
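AlphaScreen luminescence read after one hour at 37 °C in darkness. Pin-transferred compounds met GST-Six1 and His-Eya2 protein (5X stock 250 nM/500 nM) plus glutathione donor and Ni-chelate acceptor beads (5X, 50 ug/mL).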
TDP1 cell noCPT – qHTS for Inhibitors of human tyrosyl-DNA phosphodiesterase 1 (TDP1): qHTS in cells in absence of CPT; DT40 Tdp1-/- hTDP1 cells, no CPT, ATP luminescence, 48 h; hit rate 15% among 420,000; Potency, µM (highest dose often 46.2 µM), without a hit: at the top dose activity change, negative = growth inhibition, most hits filed as inhibitors; further: potency means the concentration at half of the fitted maximal effect; nearly all actives have a fitted effect of over 55% in size
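Readout: luminescence from CellTiter-Glo after 30 min in the dark at RT. Cells: DT40 Tdp1-/- with stable hTDP1, 400/well. Exposure: compounds alone, ≥48 hr, 37 °C.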
DT40 TDP1 CPT – qHTS for Inhibitors of human tyrosyl-DNA phosphodiesterase 1 (TDP1): qHTS in cells in presence of CPT | AID 686979, 2013 | chicken DT40 Tdp1-/-;hTDP1 cells + 20 nM CPT, ATP luminescence, 48 h | hit rate 12% among 420,000 | Potency, µM (highest dose often 46.2 µM), for the others: at the top dose activity change, negative = growth inhibition, usual class: inhibitors; further: potency means the concentration at half of the fitted maximal effect; nearly all actives have a fitted effect of over 55% in size
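Chicken DT40 Tdp1-/- cells complemented with human TDP1, 400 cells/well, exposed to compounds plus 20 nM camptothecin for at least 48 h at 37 C; viability read as ATP content by CellTiter-Glo luminescence.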
CtBP-E1A blk – qHTS Assay for Inhibitors of the CtBP/E1A Interaction. hit rate 0.49% among 340,000. AlphaScreen GST-E1A/His-CtBP binding, 1536-well; stronger effect = lower value. activity change, % (test concentration not listed); in the data active means activity change below about -65%; inconclusive means mostly about -30% to -63%
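In 5 uL wells, 23 nL compound meets equimolar GST-E1A and His-CtBP (5X stock 125 nM each) for 2 h, 37 °C. Beads (5X, 50 ug/mL) then 1 h, 37 °C, dark.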
IL1B secr inh – qHTS for Inhibitors of Inflammasome Signaling: IL-1-beta AlphaLISA Primary Screen | activity change, % at 57.5 µM | hit rate 4.7% among 360,000 | THP-1 LPS/ATP IL-1B secretion, AlphaLISA, 16 h; stronger effect = lower value | AID 743279, 2014; in the data active means activity change below about -50%; inconclusive means mostly about -30% to -49%
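Secreted IL-1B measured by AlphaLISA bead assay after 16 h compound exposure of THP-1 cells; compounds (final up to 57.5 uM) added 1 h before LPS (250 ng/mL) and ATP (1.25 mM) stimulation; lower signal means less secretion.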
* hit, by the source's call; ? = inconclusive; nt = not tested or not shown; ! = not active in a repeat; [ ] = another dose, or the depositor's remark. Only some compounds are listed: those with a hit (about 18% of all), similar ones and a draw of the others. Unless noted, the call rests on the fitted dose curve; in most records, active means well fitted curve in the direction sought with a large enough effect; inconclusive means small, poorly fitted or top-dose-only effect, or another doubt; inactive means no such curve, though single readings can be large; an effect the other way counts as inactive or inconclusive. On the % scale 0 is the no-effect control and ±100 the full control effect.

SMILES	TDP1 block	Six1-Eya2 blk	TDP1 cell noCPT	DT40 TDP1 CPT	CtBP-E1A blk	IL1B secr inh
COc1ccc(CNC(=O)c2sc(=S)n(-c3ccccc3)c2N)cc1	1%	-9	?	?	-20	-11
Cc1ccc2[nH]c(CSc3nnc(NC(=O)c4ccccc4F)s3)cc(=O)c2c1	8%	nt	10µM*	10µM*	nt	nt
COc1ccc(NC(C)=O)cc1NC(=O)CSc1nc2ncccc2[nH]1	4%	3	18µM*	13µM*	-1	-1
CCCCCCCCN1C(=O)[C@H](CC(=O)N2CCCC2)C[C@@]2(C(=O)OC)CC(C)(C)CC=C12	nt	0	?	9.2µM*	-5	-5
CN1C2C=C3C(C#N)=C(N)C(C#N)(C#N)[C@@H](c4cccc(F)c4)[C@@H]3C1CC2 (stereo not given in full)	9%	-5	?	?	-5	-1
NC(=O)c1ccsc1NC(=O)COC(=O)CNC(=O)c1cccc([N+](=O)[O-])c1	nt	-3	18%	5%	1	0
O=C1c2ccccc2C(=O)N1CC(O)COc1ccccc1Cl (stereo not given)	nt	5	9%	2%	nt	-10
Cc1ccccc1C(=O)c1c[nH]c(C(=O)NCc2ccco2)c1	2%	1	?	?	0	-52*
Cc1c(Cl)c([N+](=O)[O-])nn1CC(=O)N1CCCc2ccccc21	3%	-11	?	0%	-13	6
N=c1oc2ccc(Br)cc2cc1C(=O)NC1CCCCCC1	2%	19	9.2µM*	16µM*	5	-23
O=C(COC(=O)c1cccc(S(=O)(=O)N2CCCC2)c1)Nc1ccccc1C(F)(F)F	-19%	6	-1%	-5%	1	24
O=C(c1ccccc1)c1cn(Cc2ccc(F)cc2)c2ccccc2c1=O	7%	nt	?	?	nt	nt
Cc1cccc(C)c1NCc1nnc(SCC(=O)Nc2nc(-c3ccccc3)cs2)n1-c1ccccc1	2%	-12	2.3µM*	2.1µM*	-4	25
CCOC(=O)c1cc(-c2ccccc2)n(CCC(=O)NCCc2cccc(C)c2)c1C	1%	nt	?	16µM*	nt	nt
COc1ccc(CNC(=O)CN(Cc2ccc(Cl)cc2)S(=O)(=O)c2ccccc2)cc1	-1%	-12	?	?	-7	?
O=C(NC(=S)Nc1nc2c(ccc3ccccc32)s1)c1cccs1	3%	-5	15µM*	?	-6	0
O=C(COc1ccc([N+](=O)[O-])cc1)Nc1nc(-c2ccccn2)cs1	0%	-79*	5.8µM*	4.6µM*	-92*	67
CCOC(=O)C(C)Sc1nc(-c2ccccc2Cl)cc(-c2ccccc2)c1C#N (stereo not given)	-3%	nt	?	13µM*	nt	nt
Cc1ccccc1C1c2[nH]c3ccccc3c2C[C@H]2C(=O)N(c3ccccc3C(=O)NCCCN3CCOCC3)C(=O)N12 (stereo not given in full)	nt	-9	16µM*	23µM*	-8	-7
CN(C)S(=O)(=O)c1ccc(N2CCOCC2)nc1	-3%	1	-7%	-2%	-4	-8
COc1ccccc1N1CCN(C(=O)c2cc3c(s2)CCC3)CC1	5%	-3	29µM*	?	-1	24
CCOc1ncccc1C(=O)OC(C)C(=O)NC1CCCCC1 (stereo not given)	-2%	8	-11%	10%	-1	20
Cc1cc(N2CCN(C)CC2)nc2ccc(NC(=S)N3CCN(c4ccc(Cl)cc4)CC3)cc12	8%	5	?	9.2µM*	1	38
CCOC(=O)c1oc2ccccc2c1NC(=O)c1cc(OC)cc(OC)c1	-2%	4	?	?	8	-6
CC1=C(/C=C/C(C)=C/C=C/C(C)=C/C=C/C=C(C)/C=C/C=C(C)/C=C/C2=C(C)C[C@@H](O)CC2(C)C)C(C)(C)C[C@H](O)C1	nt	nt	15µM*	15µM*	nt	nt
SMILES	TDP1 block	Six1-Eya2 blk	TDP1 cell noCPT	DT40 TDP1 CPT	CtBP-E1A blk	IL1B secr inh
COc1ccc(-c2oc3cc(O)c(OC)c(O)c3c(=O)c2OC)cc1O	nt	?	0.92µM*	0.92µM*	?	50
c1ccc(C2(CN3CCNC[C@H]3Cc3cccc4ccccc34)CC2)cc1	nt	0	?	?	-1	-68*
Cc1ccc2[nH]c(CSc3nnc(NC(=O)COc4ccccc4C)s3)cc(=O)c2c1	3%	nt	?	?	nt	nt
Cc1c(N/N=C(\C#N)C(=O)c2ccc(Cl)cc2)c(=O)n(-c2ccccc2)n1C	-3%	-82*	3.7µM*	3.7µM*	-76*	36
COc1cc2oc(=O)cc(-c3ccc(-c4ccc(F)c(Cl)c4)cc3)c2c(OC)c1OC	-3%[56.1 µM]	4	15µM*	18µM*	8	24
O=C1c2ccccc2C(=O)c2c1cccc2N1CCCC1	2%	-87*	8.2µM*	?	-89*	-29
CCS(=O)(=O)N1CCC(C(=O)c2ccc(Cl)cc2)CC1	9%	4	?	21µM*	-15	-8
Cc1ccc(C(=O)NC(=S)Nc2ccc(N3CCOCC3)cc2)c(C)c1	11%	-11	23µM*	-1%	-11	2
Cc1ccc(OCCn2cc(C(=O)C3CCCCC3)c3ccccc32)cc1	-8%	nt	18µM*	21µM*	nt	nt
C=CCC(=O)N1CCCC(CCC(=O)NCc2ccccc2F)C1 (stereo not given)	9%	14	-22%	2%	10	-9
CCOC(=O)c1[nH]c(C)c(C(=O)Nc2ccc(F)cc2)c1C	-1%	-6	1%	-11%	5	-5
Cc1cccc(C(=O)NCC(=O)NCCSc2ccc(Br)cc2)c1	2%	-2	-18%	-18%	1	-15
CCNC(=S)N(Cc1cc2cc(C)ccc2[nH]c1=O)C1CCCC1	0%	-5	?	?	-8	-15
Cc1ccc(OCc2nc3c4c(ncn3n2)-c2ccccc2CC42CCCC2)cc1	5%	0	?	-17%	1	14
